IL-1B inflam inh: inflammasome signaling inhibition, IL-1 beta readout | THP-1 LPS/ATP IL-1B secretion, AlphaLISA, 16 h; stronger effect = lower value | activity change, % at 57.5 µM | 360,000 tested, 4.7% active | AID 743279; in the data active = activity change below about -50%; inconclusive = mostly about -30% to -49%
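THP-1 cells pretreated 1 hr with compounds (up to 57.5 uM final), then stimulated with LPS (250 ng/mL final) plus ATP (1.25 mM final); secreted IL-1B measured by AlphaLISA after 16 hr, decreased signal indicating inhibition.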
TDP1 cell noCPT: qHTS for Inhibitors of human tyrosyl-DNA phosphodiesterase 1 (TDP1): qHTS in cells in absence of CPT. DT40 Tdp1-/- hTDP1 cells, no CPT, ATP luminescence, 48 h. Potency, µM (doses to about 46.2 µM), for inactives: top-dose activity change, negative = growth inhibition, usual class: inhibitors. 420,000 tested, 15% active. AID 686978, 2013; also: potency is read from the fitted curve at half-maximal effect; nearly all actives have a fitted effect of over 55% in size
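Compound effects on proliferation are scored in DT40 Tdp1-/-;hTDP1 cells in the absence of CPT. ATP levels (CellTiter-Glo luminescence) are recorded after a ≥48 hr, 37 °C incubation.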
LDHA inh: blocks human lactate dehydrogenase A | activity change, % (values are at about 110 or 230 µM) | AID 1347041 | purified LDHA, NADH/diaphorase-resazurin fluorescence; stronger effect = lower value | 480,000 tested, 0.15% active; in the data active = activity change below about -30%; inconclusive = mostly about -25% to -30%;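 also: plate controls were DMSO wells for no effect and wells without enzyme for full effect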
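Enzyme activity of human lactate dehydrogenase 5 (2 nM; 0.06 mM NADH, 0.2 mM pyruvate, 5 min, RT) is measured via a resazurin/diaphorase fluorescence readout of residual NADH.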
VP16 counter: inhibits Gal4-VP16 luciferase reporter, ROR gamma counter-screen. Potency, µM (series often up to 53.6 µM), for the others: top-dose activity, negative = inhibition, usual class: inhibitors. 310,000 tested, 3.5% active. Drosophila S2 Gal4-VP16 UAS-luciferase, luminescence, 20 h. AID 2546;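 also: Gal4-VP16 expression switched on by copper sulfate through the metallothionein promoter; potency is read from the fitted curve at half-maximal effect; nearly all actives have a fitted effect of over 50% in size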
RORg inh: blocks mouse ROR gamma transcriptional activity; P51450; Drosophila S2 Gal4-RORgamma UAS-luciferase reporter, 20 h; Potency, µM (titrated, usually from 53.6 µM), for inactives: top-dose activity change, negative = inhibition, most hits filed as inhibitors; 310,000 tested, 5.4% active; AID 2551; also: potency is read from the fitted curve at half-maximal effect; nearly all actives have a fitted effect of over 60% in size
Target sequence (P51450 whole entry, looked up, the tested form may be a part): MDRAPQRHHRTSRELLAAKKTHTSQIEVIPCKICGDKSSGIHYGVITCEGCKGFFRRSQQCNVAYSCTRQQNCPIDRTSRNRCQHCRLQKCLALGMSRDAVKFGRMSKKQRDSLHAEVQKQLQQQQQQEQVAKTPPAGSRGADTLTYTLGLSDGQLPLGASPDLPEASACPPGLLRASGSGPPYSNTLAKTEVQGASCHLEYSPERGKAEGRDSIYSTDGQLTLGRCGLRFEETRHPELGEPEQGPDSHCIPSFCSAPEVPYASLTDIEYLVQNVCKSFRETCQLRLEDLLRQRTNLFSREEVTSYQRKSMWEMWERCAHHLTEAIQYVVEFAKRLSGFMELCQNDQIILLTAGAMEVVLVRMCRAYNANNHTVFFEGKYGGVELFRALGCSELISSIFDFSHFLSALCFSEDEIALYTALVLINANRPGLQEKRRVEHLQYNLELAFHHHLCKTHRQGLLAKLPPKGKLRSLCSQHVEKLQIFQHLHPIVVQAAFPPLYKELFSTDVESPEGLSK
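Schneider cells (Drosophila), stable Gal4 DBD–ROR gamma + UAS-luc; 1 hr cmpd preincubation; Cu2+ induction 700 uM final; 20 hr ambient; luminescence.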
DT40 TDP1 CPT: growth inhibition of DT40 Tdp1-/-;hTDP1 cells with camptothecin (screen for TDP1 inhibitors) | 420,000 tested, 12% active | AID 686979 | Potency, µM (series often up to 46.2 µM), for inactives: at the highest dose activity change, negative = growth inhibition, usual class: inhibitors | chicken DT40 Tdp1-/-;hTDP1 cells + 20 nM CPT, ATP luminescence, 48 h; also: potency is read from the fitted curve at half-maximal effect; nearly all actives have a fitted effect of over 55% in size
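Cell growth measured by CellTiter-Glo luminescence after a minimum 48 h, 37 C compound exposure with 20 nM CPT in Tdp1-knockout DT40 cells stably expressing hTDP1, seeded 400/well; qHTS titration format.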
* hit, by the source's call; [ ] = remark or other dose. A selection: hits, their analogues and other compounds. The true share with any hit is near 18%. Unless noted, calls follow the shape of the dose curve; as a rule, active = well fitted curve in the direction sought with a large enough effect; inconclusive = small, poorly fitted or top-dose-only effect, or another doubt; inactive = no such curve, though single readings can be large; an effect the other way counts as inactive or inconclusive. Unless noted, % is scaled to controls: 0 for no effect and ±100 for the full control effect.

Results for COc1cccc(-c2cc(C(=O)Nc3cccnc3)no2)c1 ?
IL-1B inflam inh: 28; TDP1 cell noCPT: 13µM*; LDHA inh: -6; VP16 counter: -3%; RORg inh: 20%; DT40 TDP1 CPT: 21µM*

How did COc1ccccc1C(c1nnnn1Cc1ccco1)N1CCN(c2cccc(C)c2C)CC1 (configuration not stated) do in these assays?
IL-1B inflam inh: inconclusive; TDP1 cell noCPT: 16µM*; LDHA inh: -6; VP16 counter: -13%; RORg inh: 22%; DT40 TDP1 CPT: 18µM*

Results for CC(C)CC(NC(=O)c1cccc(N(C)C)c1)c1ccccc1 (configuration not stated) ?
LDHA inh: 3

What do the screens show for `COc1ccccc1NC(=O)C(C)Nc1ccc(C)c(Cl)c1` (configuration not stated)?
IL-1B inflam inh: -6; TDP1 cell noCPT: inconclusive; LDHA inh: 0; VP16 counter: 0%[10 µM]; RORg inh: 3%; DT40 TDP1 CPT: -15%

What do the screens show for `CCc1ccc(-n2cc(-c3ccc([N+](=O)[O-])cc3)[nH]c2=S)cc1`?
IL-1B inflam inh: -26; TDP1 cell noCPT: -5%; LDHA inh: -11; VP16 counter: inconclusive; RORg inh: 11µM*; DT40 TDP1 CPT: 3%

What do the screens show for `Cn1c(NCCN2CCCC2)nc2cc(-c3cccc(C(F)(F)F)c3)sc2c1=O`?
IL-1B inflam inh: -7; TDP1 cell noCPT: inconclusive; LDHA inh: -8; DT40 TDP1 CPT: inconclusive

Results for CCCc1cc(=O)oc2cc(OC(C)C(=O)NCc3ccccn3)ccc12 (configuration not stated) ?
LDHA inh: 9

How did Cc1ccc(Cn2c(SCC(=O)Nc3cccc(C)n3)nc3c2c(=O)n(C)c(=O)n3C)cc1 do in these assays?
VP16 counter: 4%; RORg inh: -8%

How did NC(=O)c1cn[nH]c1NCc1cccnc1 do in these assays?
LDHA inh: -3

How did O=C(Nc1ccc(I)cc1F)c1ccc(-c2ccccc2)cc1 do in these assays?
LDHA inh: 3

What do the screens show for `O=C(Nc1ccccc1Cl)N(Cc1nc2ccccc2c(=O)[nH]1)Cc1cccs1`?
IL-1B inflam inh: -2; TDP1 cell noCPT: inconclusive; LDHA inh: -4; VP16 counter: inconclusive; RORg inh: 11µM*; DT40 TDP1 CPT: inconclusive

Results for Cc1ccc(OCC(=O)Nc2cc(S(=O)(=O)N3CCCCC3)ccc2N2CCN(C)CC2)c(C)c1 ?
IL-1B inflam inh: inconclusive; TDP1 cell noCPT: 9.2µM*; LDHA inh: 2; DT40 TDP1 CPT: 15µM*

What do the screens show for `O=C(CN1CCN(C(=O)c2nn(-c3ccccc3)c(=O)c3ccccc23)CC1)N1CCCCCC1`?
LDHA inh: 3

What do the screens show for `Cn1c(=O)c2c(-c3ccccc3)n(-c3ccccc3F)cc2n(C)c1=O`?
IL-1B inflam inh: -12; TDP1 cell noCPT: 13µM*; LDHA inh: -13; DT40 TDP1 CPT: 15µM*

How did CC1(C)CC(=O)C2=C(C1)NC1=C(C(=O)CC(C)(C)C1)C2c1ccc(C#N)cc1 do in these assays?
LDHA inh: -1

Results for CN1C(=O)c2cccc(NCCCN3C(=O)c4ccccc4C3=O)c2C1=O ?
IL-1B inflam inh: 8; TDP1 cell noCPT: -8%; LDHA inh: -2; VP16 counter: -9%; RORg inh: 4%; DT40 TDP1 CPT: inconclusive

Results for COc1ccc(-c2nn(C)c3sc(C(=O)Nc4cccc(F)c4)cc23)cc1OC ?
TDP1 cell noCPT: 10µM*; LDHA inh: -1; DT40 TDP1 CPT: 15µM*

Results for CCOC(=O)c1c(C)[nH]c(C(=O)OCC(=O)Nc2cc(C)ccc2OC)c1C ?
IL-1B inflam inh: 40; TDP1 cell noCPT: 4.1µM*; LDHA inh: -3; VP16 counter: 2%; RORg inh: 3%; DT40 TDP1 CPT: 2.6µM*

What do the screens show for `COc1cccc(-c2nnc(SCc3ccc(C#N)cc3)n2Cc2ccco2)c1`?
IL-1B inflam inh: inconclusive; TDP1 cell noCPT: 23µM*; LDHA inh: -6; VP16 counter: 0%; RORg inh: -7%; DT40 TDP1 CPT: inconclusive

What do the screens show for `CN(C(=O)COC(=O)/C=C/c1ccc(C(F)(F)F)cc1)c1c(N)n(Cc2ccccc2)c(=O)[nH]c1=O`?
IL-1B inflam inh: -4; TDP1 cell noCPT: 6.5µM*; LDHA inh: -2; DT40 TDP1 CPT: 6.5µM*

What do the screens show for `CC(NC(=O)CSc1nc2cc([N+](=O)[O-])ccc2o1)c1ccc(F)cc1F` (configuration not stated)?
LDHA inh: 1

How did Cc1ccccc1OCCCOc1ccccc1/C=N/NC(=O)c1cccc(Cl)c1 do in these assays?
LDHA inh: 9

How did COc1ccc2c(c1)Cc1sc(NC(=O)c3cccs3)nc1-2 do in these assays?
IL-1B inflam inh: -13; TDP1 cell noCPT: 21µM*; LDHA inh: 8; VP16 counter: inconclusive; RORg inh: 7.9µM*; DT40 TDP1 CPT: inconclusive

Results for NC(=S)N/N=C/c1ccc(-n2nncc2-c2ccc(Cl)cc2)cc1 ?
IL-1B inflam inh: -70*; TDP1 cell noCPT: inconclusive; LDHA inh: -7; VP16 counter: inconclusive; RORg inh: 5.6µM*; DT40 TDP1 CPT: -8%

How did CCOc1cc(C=O)ccc1OCc1cccc2ccccc12 do in these assays?
LDHA inh: 4

Results for COc1ccc(NC(=O)c2ccc(-c3ccc(S(=O)(=O)N4CCCC4)cc3)cc2)cc1Cl ?
LDHA inh: 9

Results for COc1cccc(CN(C)C(=O)CCN(c2ccccc2)S(=O)(=O)c2ccc(C)cc2)c1OC ?
IL-1B inflam inh: -10; TDP1 cell noCPT: 16µM*; LDHA inh: -5; DT40 TDP1 CPT: 26µM*

What do the screens show for `C#CC[N+](CC#Cc1ccccc1)(CCC)CCC`?
LDHA inh: 6

Results for COc1ccc(O)c(/C=N/NC(=O)CCC(=O)Nc2ccc(C)cc2)c1 ?
IL-1B inflam inh: 68; TDP1 cell noCPT: 21µM*; LDHA inh: -13; VP16 counter: -17%; RORg inh: 6.3µM*; DT40 TDP1 CPT: inconclusive

Results for Clc1ccc(N/N=C/c2c(Cl)cccc2Cl)cc1Cl ?
LDHA inh: 16
